A1 inh: inhibitors of the anti-apoptotic protein A1, read as caspase activation; MEF A1-2A-BIM cells, Caspase-Glo 3/7 luminescence, 3 h; percent of clofoctol response, vehicle zero; caspase activation, % (test concentration not listed); hit rate 0.066% among 330,000; AID 2462;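 active = over half of replicate activation scores above 10%, or exactly half above 10 with the replicate mean above 10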
GSIS activator: primary screen for activators of insulin secretion dependent on glucose, INS-1E cells, GLuc reporter luminescence; hit rate 0.61% among 370,000; activation, % at 16.6 µM; INS-1E GLuc reporter insulin secretion, 2-3 h;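 active = lowest replicate activation of at least 40%, so every replicate reaches that level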;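 note: 0% = median of neutral control wells and 100% = median of IBMX positive control wells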
Vif imaging: blocks HIV Vif function; HEK293T cells, Vif self-association by quenched fluorescence, imaging, 24 h; AID 602346; inhibition, % at 7.49 µM; hit rate 0.35% among 340,000; in the data active = inhibition above about 50%, passing the limit was not always enough
Neddyl block: blocks human cullin neddylation. hit rate 0.58% among 360,000. TR-FRET cullin neddylation, biochemical. inhibition, % at 25 µM. P61081+Q13564; in the data active = inhibition above about 36%
dFosB act: activators of mouse delta FosB homodimer; P13346; purified delta FosB, TAMRA-CDK5 oligo fluorescence polarization; percent of positive-control signal above neutral wells; activation, % at 25 µM; hit rate 0.99% among 340,000; AID 493131;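 active = mean activation above about 17%, with every replicate also reaching it, limit read from the data, passing the limit was not always enough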
Target sequence (P13346 whole entry, looked up): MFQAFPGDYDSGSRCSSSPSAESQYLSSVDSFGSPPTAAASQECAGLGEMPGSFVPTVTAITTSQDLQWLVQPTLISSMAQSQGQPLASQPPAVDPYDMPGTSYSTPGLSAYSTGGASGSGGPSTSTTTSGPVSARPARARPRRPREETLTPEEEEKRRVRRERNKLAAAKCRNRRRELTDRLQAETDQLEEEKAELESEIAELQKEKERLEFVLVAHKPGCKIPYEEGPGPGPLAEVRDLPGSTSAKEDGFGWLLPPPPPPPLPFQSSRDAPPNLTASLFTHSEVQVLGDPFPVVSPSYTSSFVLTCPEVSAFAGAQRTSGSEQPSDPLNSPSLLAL
An asterisk follows results filed as active; . = no result shown; ! = not confirmed by another sample. Compounds with a hit are over-represented: about 1.9% of the library has one in this group of screens.

SMILES	A1 inh	GSIS activator	Vif imaging	Neddyl block	dFosB act
CCN(CC)c1ccc(/C=N/NC(=O)Nc2ccccc2)cc1	-0.6	-9.1	-3.2	39.0	-9.8
COc1ccc(CCn2c(=N)c(S(=O)(=O)c3ccc(C)cc3)cc3c(=O)n4ccccc4nc32)cc1	0.6	27.6	-9.5	35.6	-4.7
CCOC(=O)C1CCCN(CC(=O)Nc2c(C(=O)OC)[nH]c3ccc(Cl)cc23)C1 (stereo unspecified)	-0.5	.	61.4*	7.8	-2.5
CCOC(=O)c1cc2c(nc1N)CCCC2	0.8	18.9	12.6	.	-2.8
COc1ccccc1C(=O)Nc1c2c(nn1-c1cccc(C)c1C)CS(=O)(=O)C2	-0.9	58.5*	7.9	29.5	1.7
CCCN1C[C@H](C)[C@@H](OC)CN(C)C(=O)c2ccc(NC(=O)c3ccccc3F)cc2OC[C@@H]1C	.	-6.3	.	.	.
C[C@H](CO)N1C[C@H](C)[C@H](CN(C)S(=O)(=O)c2ccc(F)cc2)Oc2ccc(NC(=O)CCN3CCOCC3)cc2C1=O	.	17.4	.	.	.
COc1ccc(CCN(C)C(=O)CSc2ncnc3sccc23)cc1OC	1.0	77.9*	0.4	-2.1	-7.8
O=C(O)CCCc1ccc2ccc3cccc4ccc1c2c34	0.0	-18.6	-0.8	.	-6.7
COC(=O)c1ccc(SC2CCCCC2)c([N+](=O)[O-])c1	-0.1	.	125.0*	18.8	-3.3
CNC(=O)C[C@@H]1CC[C@H]2[C@H](COc3ccc(NC(=O)Cc4cccs4)cc3C(=O)N2C)O1	.	6.5	.	.	.
COc1cc(C(=O)NC2CCN(C)CC2)ccc1Nc1ncc2c(n1)N(C1CCCC1)CCC(=O)N2C(C)C	.	.	-2.9	30.9	7.4
C[C@H](CO)N1C[C@H](C)[C@@H](CN(C)Cc2ccc(Cl)c(Cl)c2)Oc2ccc(NS(=O)(=O)c3cn(C)cn3)cc2C1=O	.	4.1	.	.	.
CN(Cc1ccccc1)c1nc2c(c(=O)[nH]c(=O)n2C)n1Cc1ccccc1	0.2	69.8*	3.7	9.5	-9.3
O=C(CCNC(=O)c1ccccc1Cl)Nc1ccc(Br)c(C(F)(F)F)c1	0.7	-1.9	-3.8	1.8	0.7
COc1ccc2c3c(n(C)c2c1)[C@H](CO)N(S(C)(=O)=O)CC31CCN(C(=O)Nc2cccc(F)c2)CC1	.	-21.4	.	.	.
CN(c1ccccc1)c1nc(N)c([N+](=O)[O-])c(N2CCOCC2)n1	1.1	45.3*	15.1	-4.3	2.2
CCc1cc2c(=O)[nH]c(-c3ccncc3)nc2s1	-0.3	16.0	1.7	39.7*	-5.9
CC(C)c1nnc(NC(=O)c2ccc3c(c2)OCO3)s1	-6.4	37.4	1.1	4.3	-5.2
Cc1ccc(NC(=O)CSc2nnc(-c3cccnc3)s2)cc1	-0.3	42.3*	8.5	-4.3	-3.4
O=C(N[C@H]1CC[C@@H](CCNC(=O)c2ccccc2F)O[C@@H]1CO)c1cnccn1	.	10.5	.	.	.
O=C(CSc1nnc(-c2ccco2)n1Cc1ccccc1)c1ccccc1	-1.2	.	.	7.5	-18.7
Cn1c(SCC(=O)N2CCCC2)nc2ccccc21	1.6	1.8	-3.7	-5.2	-6.0
O=C(NC1CCCCC1)c1cccnc1Sc1ccccc1	-0.3	61.9*	12.4	-11.2	-4.5
C[C@H](CO)N1C[C@H](C)[C@@H](CN(C)Cc2ccc(Cl)c(Cl)c2)Oc2ccc(NC(=O)Nc3ccccc3)cc2CC1=O	.	-6.5	.	.	.
SMILES	A1 inh	GSIS activator	Vif imaging	Neddyl block	dFosB act
CCOCc1nnc(NC(=O)c2cc(OC)c(OC)c(OC)c2)s1	0.0	-6.0	0.5	3.3	-13.8
CO[C@H]1CN(C)C(=O)c2ccc(NC(=O)c3ccno3)cc2OC[C@@H](C)NC[C@H]1C	.	3.6	.	.	.
COc1ccc(CCn2c(O)cc3nn(-c4nc5ccccc5s4)c(=O)c-3c2C)cc1	-0.5	-6.7	-7.8	74.5*	-17.3
O=C(C[C@H]1CC[C@@H]2[C@H](COC[C@@H](O)CN2CC2CCOCC2)O1)NCC1CC1	.	-5.5	.	.	.
C[C@@H]1CN([C@H](C)CO)C(=O)c2cc(NS(=O)(=O)c3ccccc3)ccc2O[C@@H](C)CCCCO[C@@H]1CN(C)Cc1ccc(C(=O)O)cc1	.	4.0	.	.	.
Cc1ccccc1Nc1nc(NCc2ccco2)c2ccccc2n1	-7.4	-17.4	11.9	38.9	36.3*
O=C1[C@@H](Cc2ccc(C(F)(F)F)cc2)CCn2cc(nn2)COC[C@@H]2CCCCN12	.	1.7	.	.	.
Oc1ccc(Br)cc1/C=N/Nc1ncc(-c2ccccc2)cn1	-0.2	.	-4.9	36.6	30.1*
O=C(Cc1ccc([N+](=O)[O-])cc1)NNC(=O)c1cccs1	1.4	14.9	8.4	-10.7	-4.3
Cc1cccc(Nc2nc(NCc3ccco3)c3ccccc3n2)c1	-0.2	.	-22.4	.	37.9*
C[C@@H]1COC(=O)[C@H](Cc2ccc(F)cc2)C/C=C\C[C@@H](CC(=O)N[C@H](CO)Cc2ccccc2)C(=O)N1	-0.4	.	-0.9	7.2	6.0
CCc1c(C)c(C#N)c2nc3ccccc3n2c1NCCOC	-0.1	6.4	9.7	40.7*	-7.6
O=C(N/N=C/c1sc(N2CCOCC2)nc1-c1ccccc1)c1ccccc1F	-0.5	.	.	.	.
Cc1cccc(Nc2nc(N)c([N+](=O)[O-])c(NCc3ccccc3)n2)c1	0.3	4.7	-8.0	-3.0	39.1*
CCOC(=O)c1n[nH]n2c1nc(=O)c1ccccc12	-0.7	-1.6	14.3	.	-5.3
COc1ccc2nc3ccccc3nc2c1NC(=O)c1ccc(Cl)cc1Cl	1.4	86.6*	11.7	-4.4	-5.6
COc1ccccc1-c1cc(C(F)(F)F)nc(S(=O)(=O)CCCC(=O)Nc2cccnc2Cl)n1	.	.	29.2	25.2	-8.3
COc1cc(/C=C2\C(=O)ON=C2c2ccccc2)cc(Cl)c1O	-0.9	-7.1	-0.1	-25.7	18.0*
O=C(CCN1C(=O)/C(=C\c2ccccc2)SC1=S)Nc1ccc(C(=O)O)cc1	-0.3	1.3	4.4	-26.7	-0.9
COc1ccc(-c2cc(C(=O)Nc3ccc(F)cc3F)no2)cc1	0.5	12.5	-2.1	-22.0	-1.5
COc1ccc(/C=C\C(=O)NCC(=O)N/N=C/c2cccc(OC)c2O)cc1	-0.3	7.8	-4.0	14.9	46.5*
COc1ccccc1Cn1c(=O)oc2ccccc21	.	43.1*	.	0.9	.
N/C(=N\N=C/c1ccc(F)cc1)N/N=C\c1ccc(F)cc1	0.9	.	25.6	8.4	25.9*
COc1ccc(-n2c(C)cc(-c3csc(N)n3)c2C)cc1	0.9	-18.5	5.7	-9.0	25.0*
CC(C)NC(=O)N(C)C[C@H]1Oc2ccc(NS(=O)(=O)c3cn(C)cn3)cc2C(=O)N([C@@H](C)CO)C[C@H]1C	.	9.7	.	.	.

Screens (PubChem)
